SMILES strings stand for the structures. Among all 580,000 compounds or so, about 6,100 (1.1%) were called active. Where a call stands in place of a potency, no number is given. Another 15% or so got no clear call; they are omitted. The call rests on the fitted dose curve; in most records, active means well fitted inhibition curve with a large enough effect; inconclusive means small, poorly fitted or top-dose-only effect, or another doubt; inactive means no such curve, though single readings can be large or run the other way. For the sample, actives were picked, then their nearest neighbours and some compounds at random.
Potency means the concentration at half of the fitted maximal effect.

Polyunsaturated fatty acid lipoxygenase ALOX12 (Homo sapiens), sequence (P18054 whole entry, looked up): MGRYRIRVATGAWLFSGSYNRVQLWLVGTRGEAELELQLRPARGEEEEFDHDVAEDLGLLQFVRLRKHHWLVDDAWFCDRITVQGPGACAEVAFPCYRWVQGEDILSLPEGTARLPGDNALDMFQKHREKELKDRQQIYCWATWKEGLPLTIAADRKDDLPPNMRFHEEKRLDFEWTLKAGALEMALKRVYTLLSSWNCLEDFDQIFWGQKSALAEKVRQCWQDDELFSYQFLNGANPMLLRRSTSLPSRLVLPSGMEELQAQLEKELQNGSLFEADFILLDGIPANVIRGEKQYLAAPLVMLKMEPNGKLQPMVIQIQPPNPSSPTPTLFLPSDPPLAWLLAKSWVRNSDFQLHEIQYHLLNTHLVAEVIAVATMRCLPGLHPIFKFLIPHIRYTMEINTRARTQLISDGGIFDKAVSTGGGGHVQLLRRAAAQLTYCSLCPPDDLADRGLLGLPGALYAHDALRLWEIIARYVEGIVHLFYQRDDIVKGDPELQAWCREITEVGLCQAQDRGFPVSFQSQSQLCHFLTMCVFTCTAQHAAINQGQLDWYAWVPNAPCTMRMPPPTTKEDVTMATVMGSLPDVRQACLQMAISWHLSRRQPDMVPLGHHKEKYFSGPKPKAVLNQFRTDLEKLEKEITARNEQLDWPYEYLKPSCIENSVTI

The test has as its target Polyunsaturated fatty acid lipoxygenase ALOX12 (Homo sapiens) (UniProt P18054). As to the kind of experiment: Primary qHTS assay for inhibitors of human arachidonate 12S-lipoxygenase (ALOX12): Round 2. The note with it: purified 12hLO, xylenol orange hydroperoxide absorbance; series mostly up to 108 µM. An excerpt:
Assay Provider: Theodore R. Holman Ph.D. University of California, Santa Cruz, California Human lipoxygenase 12hLO is a member of the closely related lipoxygenase family of enzymes which catalyze the site-specific oxidation of arachidonic acid to various hormone precursor molecules and as such is a candidate for drug development in a variety of disease areas, such as cancer and inflammation. Inhibition of 12hLO activity was screened by utilizing arachidonic acid as a substrate. The extent of hydroperoxide product formation was measured by a secondary chromogenic reaction in which xylenol orange (XO, Sigma-Aldrich, cat. number 39,818-7) reacts with the ferric ions produced from the reaction between the hydroperoxide and ferrous ions. The Fe (III)-XO complex is characterized with red-shifted absorbance at 560 nm. A purified preparation of human 12hLO was supplied by Dr. Holman laboratory, University of California, Santa Cruz.
PROTOCOL TABLE SEQUENCE No. (e.g., 1, 2, 3, etc.); […] (e.g., Cells, Incubation, Reagent, etc.); VALUE; DESCRIPTION 1; Enzyme; 3 uL; 150 nM 12hLO enzyme solution dispensed in 1536-well Greiner black, clear bottom plates. 2; Compound; 23 nL; compounds and controls were added. 3; Incubate; 15 min; room temperature. 4; Substrate; 1 uL; 40 uM arachidonic acid (final concentration). 5; Incubate; 30 min; room temperature. 6; Reagent; 4 uL; Fe-XO solution was added to each well. 7; Incubation; 30 min; room temperature 8; Detector; absorbance; Read 1 at 405 nm absorbance using ViewLux (Perkin-Elmer) CCD imager. 9; Detector; absorbance; Read 2 at 573 nm absorbance using ViewLux (Perkin-Elmer) CCD imager. NOTES (numbers refer to sequence above) 1; 150 nM 12hLO (final concentration) in buffer solution (25 mM Hepes, 0.01% Triton X-100, pH 7.0) was dispensed in columns 1, 2, 5-48. Column 1 is neutral (100% activity). Buffer only was dispensed in columns 3 and 4 as no enzyme negative controls. The plates were covered with metal lids with gas-exchange holes. 2; Compounds were pin transferred via a Kalypsys Pin Tool (Wako USA) in column 5-48. Control compound was transferred in column 2, titration of nordihydroguaiaretic acid (NDGA, Sigma-Aldrich, N5023) with top concentration of 20 mM in DMSO then 1:3 dilution in duplicate. Dilution factor of 23 nL into 4 uL final assay volume. 3; Covered assay plates were incubated for 15 min at room temperature. 4; Substrate was added to start the reaction; 40 uM arachidonic acid (Sigma-Aldrich, St. Louis, MO) was dispensed throughout the plate. 6; Chromogenic detection reagent solution (divalent iron/xylenol orange, Fe-XO) was added to each well: 200 uM xylenol orange, 300 uM ferrous ammonium sulfate prepared freshly in 50 mM sulfuric acid. 8, 9; Two absorbance readouts were obtained at 405 nm and at 573 nm using a ViewLux high-throughput CCD plate imager (Perkin-Elmer). The 573 to 405 (Read 2 / Read 1) absorbance ratio was used to compute reaction progress.
As to `CCOC(=O)Cn1c(=O)n(-c2ccccc2OC)c2nc(-c3cccc(F)c3)nc(C(N)=O)c21`, the Potency was 11.2 µM (active).
For `c1ccc(-c2noc(-c3ccco3)n2)cc1`, the Potency result was “inactive”.
As for `CCc1ccc(C=C2SC(=S)NC2=O)cc1`, the Potency is 10.9 µM (active).
For `CC(NS(=O)(=O)c1ccc(F)cc1Cl)C(=O)N1CCCC1` (stereo unspecified), the Potency result is “inactive”.
With `CCCCCCCC1CCC(c2ccc(-c3ccc(CCCC)cn3)cc2)CC1` (stereo unspecified) the entry was “inactive”; with `O=C(CSCc1ccc(Cl)cc1)N1CCCCC1`, “inactive”.
Regarding `O=C(OCCN1C(=O)c2ccccc2C1=O)Oc1ccccc1`, the Potency result is “inactive”.
`CCc1nn2c(=O)cc(CNc3cc(F)ccc3F)nc2s1`: the Potency entry is “inactive”.
In the case of `CCN(CC(=O)NC(C)C)C(=O)Cn1c(=O)c2c(ncn2CC(C)C)n(Cc2ccccc2)c1=O`, the Potency result is “inactive”.
In the case of `Cc1ccccc1N/N=C/c1ccc(N2CCOCC2)cc1`, the Potency is 7.08 µM (active).
With `CCOC(=O)C1Nc2ccc(C(F)(F)F)cc2C2C=CCC12` (stereo unspecified) the figure was 17.8 µM (active); with `COCCCNC(=O)c1ccc(-c2c(C)noc2C)c2ccoc12`, “inactive”; with `COc1ccc(NC(=O)c2ccc(Br)o2)cc1NC(=O)c1ccccc1C`, “inactive”.
For the compound `CCC(C)NC(=S)Nc1ccc(C)cc1` (stereo unspecified), the Potency result is “inactive”.
`Cc1cc(C)nc(NS(=O)(=O)c2ccc(N/C=C\C(=O)c3cccs3)cc2)n1`: the Potency entry is “inactive”.
Regarding `Cc1ccc(S(=O)(=O)/N=C2\C=C(NS(=O)(=O)c3ccc(C)cc3)C(=O)c3ccccc32)cc1`, the Potency is 15.8 µM (active).
For `C/C(=N\NC(N)=S)c1cc(C(C)(C)C)cc2c1CCC2(C)C`, the Potency is 31.6 µM (active).
Turning to `O=S(=O)(c1ccc2nc(N3CCN(c4cccc(Cl)c4)CC3)ccc2c1)N1CCCCC1`, the Potency entry was “inactive”.
As for `COc1cccc(NC(=O)C2C(c3ccccc3)C2(Cl)Cl)c1` (stereo unspecified), the Potency was 35.5 µM (active).
With `COC(=O)[C@H](Cc1ccc(OC)cc1)NC(=O)[C@H]1CN(C(=O)c2ccc(N(C)C)cc2)CCN1S(=O)(=O)c1ccccc1` the entry was “inactive”; with `Cn1c(=O)c2c(nc(NCc3ccccc3)n2Cc2cccc(F)c2)n(C)c1=O`, “inactive”.
With `CC(C)(C)CC(C)(C)NCc1ccco1` the entry was “inactive”; with `O=C(O/N=C1\CCCc2oc3c(c21)CCCC3)c1ccc(Cl)c(Cl)c1`, “inactive”; with `C=CCNC(=S)N(CC)CC`, “inactive”.
Consider `CC(C)=CCc1ccc(O)c(=O)cc1C(C)C`, for which the Potency is 25.1 µM (active).
Take `N#Cc1cccc(NC(=O)O[C@@H]2CO[C@H]3[C@@H]2OC[C@@H]3Nc2nccc(-c3ccccc3)n2)c1`: the Potency entry was “inactive”.
With `CCc1nnc(NC(=O)C2CC(=O)N(c3ccc4c(c3)OCCO4)C2)s1` (stereo unspecified) the entry was “inactive”; with `CSc1nnc(-c2ccncc2)n1CCCN1CCCC1=O`, 15.8 µM (active); with `CC(C)N(C(=O)COC(=O)/C=C/c1cccc2cccnc12)c1ccccc1`, “inactive”.
Take `Cc1occc(=O)c1OCc1noc(C(=O)NCc2ccc(Cl)cc2)n1`: the Potency entry was “inactive”.
Turning to `CCOc1ccc(-c2nc(CN3CCN(C(=O)Nc4ccccc4OC)CC3)c(C)o2)cc1`, the Potency result is “inactive”.
With `COC(=O)CN1C(=O)C(O)=C(C(C)=O)C1c1ccc([N+](=O)[O-])cc1` (stereo unspecified) the entry was “inactive”; with `CC(C)c1ccc(NC(=O)c2ccc3c(Cl)c4c(nc3c2)CCCC4)cc1`, “inactive”.
Take `COc1cc(S(=O)(=O)Nc2ccccc2OC)ccc1NC(C)=O`: the Potency entry was “inactive”.
With `CC(=O)N(c1ccc2oc(=O)sc2c1)S(=O)(=O)c1ccc(C)cc1` the figure was 8.91 µM (active); with `N#Cc1ccc(-c2nc(C(=O)NC3CCCCCC3)no2)cc1`, “inactive”; with `CCCCc1ccc(NC(=O)c2cc3c(s2)CCCC3)cc1`, “inactive”.
Turning to `Cc1ccc(-c2c3c(nc4sc5c(c24)CCC5)-c2cc(F)ccc2S(=O)(=O)C3)cc1`, the Potency result is “inactive”.
With `Cc1[nH]n(C)c(=O)c1N=Nc1ccc(S(C)(=O)=O)cc1` the figure was 6.31 µM (active); with `CC(C)C(=O)Nc1cc(Cl)ccc1Cl`, “inactive”; with `CC1=C(C(=O)OC(C)C)C(c2ccncc2)c2c(nc(SCc3ccccc3)[nH]c2=O)N1` (stereo unspecified), “inactive”.
`CCCC(=O)C1C(=O)CC(c2ccc(OC)c(OC)c2)CC1=O` (stereo unspecified): the Potency result was “inactive”.
On to `COc1ccc(C2C(C#N)=C(N)N(c3ncn[nH]3)C3=C2C(=O)CCC3)cc1` (stereo unspecified), for which the Potency entry is “inactive”.
With `COc1cccc(C2C(C#N)=C(N)OC3=C2S(=O)(=O)N(C)c2ccccc23)c1OC` (stereo unspecified), the Potency result was “inactive”.
For the compound `Cc1nc(SC(C)C(=O)Nc2cccc(C#N)c2)n(CC(C)C)c1C` (stereo unspecified), the Potency result is “inactive”.
On to `COc1ccc(C(=O)N(Cc2ccccc2)c2ccc(C)cc2)cc1S(=O)(=O)N1CCOCC1`, for which the Potency entry is “inactive”.
For the compound `Cc1scc(C(=O)NNC(=S)NCC(C)C)c1C`, the Potency result is “inactive”.
For `O=C1C=C(c2cccc(Cl)c2O)C[C@@H](c2ccc(F)cc2)C1`, the Potency result was “inactive”.
As for `CC(C)(C)c1ccc(/C=C/C(=O)NC2CCS(=O)(=O)C2)cc1` (stereo unspecified), the Potency result was “inactive”.
With `CC(=O)C1=C(O)C(=O)N(c2cccnc2)C1c1ccc([N+](=O)[O-])cc1` (stereo unspecified), the Potency result is “inactive”.
For `O=C(CCn1ccc(=O)[nH]c1=O)N[C@@H]1COCC[C@@H]1OCc1ccccc1`, the Potency entry was “inactive”.
`CCC(C(=O)Nc1c(C)cccc1C)n1c(-c2cc(C)cs2)nc2ccccc21` (stereo unspecified): the Potency result was “inactive”.
With `O=C(CCc1ccccc1)Nc1ccc(Cl)c(C(F)(F)F)c1`, the Potency entry was “inactive”.
Consider `O=C(c1cccnc1)N(c1cc2sc(=O)oc2c2ccccc12)S(=O)(=O)c1ccccc1`, for which the Potency was 15.8 µM (active).
Regarding `Cc1ccccc1N1CCCN(Cc2ccccc2OCCO)CC1`, the Potency entry was “inactive”.
With `O=C(Cc1cccc(Cl)c1)N1CCC(c2nn(-c3ccc(Cl)cc3)c(=O)[nH]2)CC1`, the Potency was 20 µM (active).
`COc1ccc(OC)c(NC(=O)/C=C/c2ccc(C)o2)c1`: the Potency result is “inactive”.
Consider `CCOC(=O)c1c(NC(=O)c2ccc(S(=O)(=O)N3CCCC(C)C3)cc2)sc2c1CCN(C(C)C)C2` (stereo unspecified), for which the Potency entry was “inactive”.
With `O=C(c1ccco1)N1CCN(Cc2cccc(C(F)(F)F)c2)CC1`, the Potency entry is “inactive”.
Turning to `Cc1ccccc1Nc1scc(-c2ccc(Br)cc2)[n+]1-c1ccccc1C`, the Potency entry is “inactive”.
With `CCOCCCNCc1ccccc1Cl` the entry was “inactive”; with `C[N+](C)(C)CC#CCCCC#CC[N+](C)(C)C`, 11.2 µM (active); with `Cc1[nH]c2ccccc2c1C(=O)C(C)Sc1nnc(C2CC2)o1` (stereo unspecified), “inactive”.
As for `CC1(C)Cc2ccccc2-c2nnc(-c3cccc(O)c3)n21`, the Potency result was “inactive”.
As for `Nc1nc(COC(=O)c2ccc(OC(F)F)cc2)nc2ccccc12`, the Potency entry was “inactive”.
Consider `Cn1c(COc2ccc(Cl)cc2)nnc1SCC(O)COc1ccc(C(C)(C)C)cc1` (stereo unspecified), for which the Potency entry was “inactive”.

The values above are taken from PubChem BioAssay AID1671190 (National Center for Advancing Translational Sciences (NCATS), 2021).
